Gli-Sufu block: Gli-Sufu pathway antagonists, primary screen, luciferase luminescence, Sufu-KO-LIGHT cells, uHTS. hit rate 0.74% among 340,000. AID 588413, 2011. Sufu-KO-LIGHT fibroblasts, Gli luciferase reporter luminescence. inhibition, % at 5 µM;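 active = inhibition above about 55%, limit read from the data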
CSC inhib: cancer stem cell viability inhibitors, primary screen, luminescence; AID 2717, 2010; cancer stem cell-like cells viability; inhibition, % at 7.5 µM; hit rate 1.1% among 300,000; in the data active = inhibition above about 75%; tested in HMLE shEcad cells
Mdm2 MdmX PPI: inhibitors of human Mdm2-MdmX association, primary screen, cell-based, luminescence, split luciferase, SaOS-2, uHTS; SaOS-2 split-luciferase Mdm2/MdmX complementation; inhibition, % at 8 µM; hit rate 3% among 330,000;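 active = inhibition of at least 50% at 8 µM in the primary screen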
NR3A LBD binder: binders of NR3A ligand-binding domain, primary screen, biophysical, differential scanning fluorimetry, uHTS; Glutamate receptor ionotropic, NMDA 3A (GRIN3A) ligand-binding domain; hit rate 2.5% among 340,000; NR3A LBD differential scanning fluorimetry, Tm shift; 0% = protein alone, 100% = glycine-bound protein; Tm shift relative to glycine control, % at 25 µM;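 active = melting temperature shift of at least 10% of the positive control shift, at one fixed dose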
Beta apoptosis: inhibitors of cytokine-induced beta cell apoptosis, primary screen, luminescence; INS-1E cytokine-induced death, ATP luminescence, 48 h; percent of positive-control rescue, neutral wells zero; AID 435005, 2010; hit rate 0.8% among 300,000; protection from apoptosis, % (no concentration beside the values);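 active = Every replicate reaches about 75%, or at least half do and their mean reaches it too, limit read from the data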;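 also: higher means more ATP so stronger rescue from cytokine killing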
MPTP block: mitochondrial permeability transition pore inhibitors, primary screen, biochemical, isolated mouse mitochondria, absorbance. Ca2+ swelling absorbance, 30 min. inhibition, % at 10 µM. hit rate 1.4% among 360,000. AID 602449, 2012;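 active = inhibition of 50% or more, scaled per plate between neutral and stimulator controls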
Hits are given with their value; . = inactive; / = not tested or not shown. This is a sample that favours compounds with a hit; in the whole collection about 6.6% have one here.

SMILES	Gli-Sufu block	CSC inhib	Mdm2 MdmX PPI	NR3A LBD binder	Beta apoptosis	MPTP block
N#Cc1c(NC(=O)c2ccc(Cn3cc(Br)cn3)o2)sc2c1CCCCC2	.	106.3	.	.	.	.
CN(/N=C/c1ccccc1Cl)c1ncc(Cl)cc1C(F)(F)F	.	.	.	.	.	.
CS(=O)(=O)NCCNC(=O)c1cc(OCC(F)(F)F)ccc1OCC(F)(F)F	.	.	.	.	.	.
CCOC(=O)c1nn(-c2ccc(Cl)cc2)c2nnc(Cc3ccc(C)cc3)c(=O)n12	.	.	.	13	.	.
O=C(O)c1ccc(N/N=C/c2c[nH]c3ccccc23)cc1	.	.	.	10.2	.	.
CCC(C)NC(=O)COc1ccc(OCc2ccccc2)cc1 (stereo unspecified)	.	/	.	.	.	.
Cn1nccc1-c1ccc(C(=O)NCc2ccco2)c2occc12	/	/	/	/	/	.
Cc1ccc(/C=N/NS(=O)(=O)c2ccccc2)o1	.	.	.	21.3	.	.
COc1cc(C(=S)N2CCCC2)ccc1OS(=O)(=O)c1ccc(NC(C)=O)cc1	.	.	.	20	.	.
Clc1cccc(-c2nc(NCCN3CCOCC3)c3ccccc3n2)c1	.	.	.	.	.	.
COc1ccc(NC(=O)CN(C)C(=O)c2cn(-c3ccccc3)nc2-c2ccc(Cl)cc2)cc1	.	.	.	27	/	.
O=C(Nc1ccc(N2CCOCC2)c(Cl)c1)c1cccc(F)c1	.	.	.	12	.	.
O=C(N/N=C/c1c(O)ccc2ccccc12)Nc1ccccc1	.	.	.	39	.	/
COC(=O)C[C@H]1C=C[C@H](NS(=O)(=O)c2cn(C)cn2)[C@@H](CO)O1	/	/	/	/	/	.
Cc1ccc(NS(=O)(=O)c2ccc(Cl)c(N=Nc3c(O)[nH]c(=O)[nH]c3=O)c2)cc1Cl	.	.	.	11.4	.	.
Cc1cc(C)n2nc(C(=O)N/N=C/c3cccc(Cl)c3)nc2n1	.	.	.	12	.	.
COc1ccccc1NC(=O)Nc1nc2ccc(S(N)(=O)=O)cc2s1	.	.	.	20.1	.	.
O=C(C1=C[C@@H]2[C@H]3C(=O)N(c4cccc(Cl)c4)C(=O)[C@H]3[C@@H](C(=O)c3ccc(Cl)cc3)N2C=C1)c1ccccc1	.	.	.	14	.	.
Cc1ccsc1C1Nc2ccccc2-c2nc3ccccc3n21 (stereo unspecified)	.	.	.	.	.	.
CCOc1ccc(NC(=O)Nc2cccs2)cc1	.	.	.	19	.	.
Cc1ccc(-n2ncc3c2CC(C)(C)CC3NC(=O)c2ccc[n+]([O-])c2)cc1 (stereo unspecified)	.	.	.	.	.	.
O=C(O)c1ccc(NC(=S)NC(=O)c2ccc3ccccc3c2)cc1	.	.	.	17	.	.
O=C(Nc1nccs1)c1ccc(COc2ccccc2Cl)o1	.	81	.	.	.	.
C/C(=N\OCc1nc2ccccc2c(=O)n1/N=C/c1cc(C)cc([N+](=O)[O-])c1O)c1ccccc1	.	.	.	.	.	.
CC(=O)Nc1ccc(NC(=O)c2ccc(NS(=O)(=O)c3cc(C(C)(C)C)ccc3C)cc2)cc1	.	.	.	17	.	.
SMILES	Gli-Sufu block	CSC inhib	Mdm2 MdmX PPI	NR3A LBD binder	Beta apoptosis	MPTP block
COc1ccccc1/C=N/NC(=O)c1cccc(OC(F)(F)C(F)F)c1	.	.	.	.	.	.
CC(C)c1nnc(NC(=O)CCC(=O)NC2CCCc3ccccc32)s1 (stereo unspecified)	.	.	.	11	/	.
COc1ccc(C(=O)N2CCC2(C)C(=O)O)cc1C(F)(F)F (stereo unspecified)	/	/	/	/	/	.
Cc1ccc(NC(=O)CN(C)S(=O)(=O)c2cccc3cccnc23)cc1C	.	.	.	.	.	.
Cc1nn2c(COc3ccc(NC(=O)c4ccccc4Cl)cc3)nnc2c2ccccc12	.	89.7	.	.	.	.
NN1C(=O)/C(=C\c2ccco2)SC1=S	.	.	.	.	.	.
CCOC(=O)c1sc(NC(=O)/C=C/c2ccccc2)nc1C	.	.	.	10	.	.
CCn1c(=O)c2cc(C(=O)NC(C)C)sc2c2ccccc21	.	.	.	.	.	.
Clc1nc(Nc2ccccc2)nc(Nc2ccccc2)n1	.	.	.	18.1	.	.
O=C(CSc1ccc2ccccc2c1)N1CCN(c2ccc(O)cc2)CC1	.	91.4	.	.	.	.
CCc1cc(CNC(=O)c2ccc(OC3CCN(CCc4ccccc4)CC3)cc2)on1	.	.	.	.	.	.
COC(=O)NC(=S)Nc1ccc(Oc2ccc(Cl)cc2Cl)c(Cl)c1	.	/	.	16	.	.
COc1cccc(/C=N/Nc2cc(Cl)nc(C)n2)c1O	.	.	.	.	.	.
Cc1ccc(/C=C/C(=O)c2ccccc(=O)c2O)cc1C	.	97	/	.	.	.
CC(Sc1nnnn1C)C(=O)NC1CCCC1 (stereo unspecified)	.	.	.	.	.	.
Clc1cccc(-c2nc(NCCCN3CCOCC3)c3ccccc3n2)c1	.	91	.	.	.	.
CCN(Cc1ccccc1)C(=O)Cn1c(=O)n(CCC(=O)N2CCCCC2)c(=O)c2sccc21	.	.	.	.	.	.
NC(=S)n1[nH]c(-c2ccc([N+](=O)[O-])cc2)c(N=Nc2ccc(O)cc2)c1=O	.	.	.	27.1	/	.
O=C(Cc1ccccc1F)Nc1cc(S(=O)(=O)N2CCOCC2)ccc1N1CCCC1	.	.	.	.	.	.
Cc1ccc(-c2ccnc(=S)[nH]2)cc1	.	.	.	10	.	.
COCCC(=O)N1CCC(n2nccc2NC(=O)CCc2ccccc2)CC1	.	.	.	.	.	.
CCN(c1cccc(C)c1)S(=O)(=O)c1cc2[nH]c(=O)c(=O)[nH]c2cc1C	/	/	/	/	/	.
Cc1ccc(S(=O)(=O)Nc2cccc(-c3ccc(N4CCCCCC4)nn3)c2)cc1C	.	.	.	.	.	.
Cc1ccc(-c2noc(CCC(=O)Nc3ccc(C)cn3)n2)cc1	.	.	.	11	.	.
O=C(COC(=O)c1ccc2[nH]c3c(c2c1)CCCC3)Nc1ccc(Cl)cc1Cl	.	.	.	27	.	.
SMILES	Gli-Sufu block	CSC inhib	Mdm2 MdmX PPI	NR3A LBD binder	Beta apoptosis	MPTP block
COC(=O)/C(=C\c1cc(OC)c(OC)c(OC)c1)c1nc2ccccc2[nH]1	.	.	.	.	.	.
COc1cc(S(=O)(=O)Nc2ccc(C)cc2)ccc1N=Cc1c(C)[nH]n(-c2ccc(C)cc2)c1=O	.	.	.	28	.	.
COc1ccc(-c2cc(C(=O)N(C)Cc3cccc(OC)c3OC)c3ccccc3n2)cc1OC	.	.	.	.	.	.
CC(C)CCN1C(=O)c2cccc3c(N)ccc(c23)C1=O	.	.	.	14.1	/	.
COc1ccc(NS(=O)(=O)c2cccc(C(=O)NNC(=O)c3ccc(Br)o3)c2)cc1	.	.	.	.	.	.
CCN1C(=O)C(CC(=O)Nc2ccc(F)cc2)N(CCc2ccc(OC)cc2)C1=S (stereo unspecified)	.	.	.	.	/	.
O=C(c1cc(C2CC2)nn1-c1ccccc1)N1CCN(S(=O)(=O)c2cccc(F)c2)CC1	.	.	.	.	.	.
Cc1nn(-c2ccccc2)c(N2CCCCC2)c1/C=N/O	.	164	.	.	.	.

Source: PubChem
